Laboratory results taken from the supplement of paper PMC11732987, “Enantioselective OTUD7B fragment discovery through chemoproteomics screening and high-throughput optimisation” (Communications Chemistry, 2025).

Tests used:
Assay in all cases: log2 ratio of Biotin-Ahx-Ub-VS probe labelling (fragment/DMSO); higher = less target engagement (more negative = stronger competition), active = hit call of the paper (q ≤ 0.05, log2 ratio ≤ -1)
Conditions in all cases: compound concentration: 200 uM; treatment time: 3 h
USP34 = USP34 (UniProt Q70CQ2)
Procedure, shortened: (§1)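 Average log2 ratios of fragment over vehicle were obtained by unpaired t-test from global-median-normalised Spectronaut label-free quantities. Proteins with ≥2 unique peptides were included. HEK293T lysate (495 µg per sample) was treated in triplicate with fragment at 200 µM or vehicle for 3 h, then with Biotin-Ahx-Ub-VS at 0.5 µM final for 1 h, and labelled DUBs were NeutrAvidin-enriched and run by diaPASEF LC-MS/MS.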

USP36 = target: T1, USP36 (UniProt Q9P275)
T1 sequence (whole entry): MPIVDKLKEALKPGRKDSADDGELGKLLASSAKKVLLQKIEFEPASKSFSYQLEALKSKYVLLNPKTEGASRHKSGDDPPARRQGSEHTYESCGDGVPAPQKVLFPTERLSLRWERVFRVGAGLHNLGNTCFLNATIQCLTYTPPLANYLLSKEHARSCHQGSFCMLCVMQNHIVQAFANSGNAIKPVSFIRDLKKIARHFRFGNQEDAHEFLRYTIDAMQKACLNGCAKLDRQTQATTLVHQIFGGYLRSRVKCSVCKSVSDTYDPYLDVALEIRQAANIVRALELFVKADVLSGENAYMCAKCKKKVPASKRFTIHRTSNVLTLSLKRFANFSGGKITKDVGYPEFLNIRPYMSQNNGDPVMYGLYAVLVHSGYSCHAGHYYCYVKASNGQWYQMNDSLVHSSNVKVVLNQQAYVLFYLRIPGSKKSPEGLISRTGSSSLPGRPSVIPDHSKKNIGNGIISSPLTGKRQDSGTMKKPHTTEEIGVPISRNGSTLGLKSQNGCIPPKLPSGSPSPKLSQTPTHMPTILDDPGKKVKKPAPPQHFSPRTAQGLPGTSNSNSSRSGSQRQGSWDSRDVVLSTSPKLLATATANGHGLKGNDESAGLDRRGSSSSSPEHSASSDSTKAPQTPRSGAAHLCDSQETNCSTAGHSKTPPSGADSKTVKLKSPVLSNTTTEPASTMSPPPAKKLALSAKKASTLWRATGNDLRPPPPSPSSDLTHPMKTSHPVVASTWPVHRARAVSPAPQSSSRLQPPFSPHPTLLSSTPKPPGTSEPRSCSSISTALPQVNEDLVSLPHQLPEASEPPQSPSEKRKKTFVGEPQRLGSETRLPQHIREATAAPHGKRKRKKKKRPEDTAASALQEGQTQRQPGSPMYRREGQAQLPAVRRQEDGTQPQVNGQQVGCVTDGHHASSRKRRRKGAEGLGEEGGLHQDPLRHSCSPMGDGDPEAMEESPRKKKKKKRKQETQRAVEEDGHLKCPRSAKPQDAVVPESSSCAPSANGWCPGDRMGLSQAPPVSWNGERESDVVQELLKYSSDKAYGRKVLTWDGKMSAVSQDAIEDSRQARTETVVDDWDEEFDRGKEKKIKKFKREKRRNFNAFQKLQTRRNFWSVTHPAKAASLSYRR
Procedure, shortened: as §1

USP38 = target: T2, USP38 (UniProt Q8NB14)
T2 sequence (whole entry): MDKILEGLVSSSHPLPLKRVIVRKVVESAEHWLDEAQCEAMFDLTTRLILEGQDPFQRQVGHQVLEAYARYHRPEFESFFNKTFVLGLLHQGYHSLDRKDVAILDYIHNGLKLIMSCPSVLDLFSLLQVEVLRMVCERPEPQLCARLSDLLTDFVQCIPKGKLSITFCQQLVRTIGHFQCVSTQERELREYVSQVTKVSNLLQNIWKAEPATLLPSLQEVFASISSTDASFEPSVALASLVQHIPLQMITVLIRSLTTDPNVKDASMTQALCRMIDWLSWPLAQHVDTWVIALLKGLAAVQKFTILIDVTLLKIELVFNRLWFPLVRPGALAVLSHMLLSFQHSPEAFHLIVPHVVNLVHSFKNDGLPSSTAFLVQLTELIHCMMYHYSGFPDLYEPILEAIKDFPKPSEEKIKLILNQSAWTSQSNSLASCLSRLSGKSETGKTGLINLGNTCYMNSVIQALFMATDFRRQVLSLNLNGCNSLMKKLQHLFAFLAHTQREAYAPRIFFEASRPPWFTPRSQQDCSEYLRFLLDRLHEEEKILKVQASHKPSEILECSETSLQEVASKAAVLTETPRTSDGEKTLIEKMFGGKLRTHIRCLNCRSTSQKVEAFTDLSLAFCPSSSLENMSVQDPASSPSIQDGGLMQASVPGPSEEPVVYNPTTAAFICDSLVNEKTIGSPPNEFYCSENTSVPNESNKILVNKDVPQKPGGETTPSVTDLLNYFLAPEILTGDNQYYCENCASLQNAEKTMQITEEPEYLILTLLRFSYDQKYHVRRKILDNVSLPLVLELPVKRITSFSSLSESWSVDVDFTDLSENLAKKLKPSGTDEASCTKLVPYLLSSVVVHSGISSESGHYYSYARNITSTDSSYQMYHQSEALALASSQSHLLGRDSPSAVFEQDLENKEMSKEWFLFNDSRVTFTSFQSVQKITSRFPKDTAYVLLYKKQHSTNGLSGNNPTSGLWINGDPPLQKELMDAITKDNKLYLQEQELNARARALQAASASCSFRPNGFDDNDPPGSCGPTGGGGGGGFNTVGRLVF
Procedure, shortened: as §1

USP39 = target: T3, USP39 (UniProt Q53GS9)
T3 sequence (whole entry): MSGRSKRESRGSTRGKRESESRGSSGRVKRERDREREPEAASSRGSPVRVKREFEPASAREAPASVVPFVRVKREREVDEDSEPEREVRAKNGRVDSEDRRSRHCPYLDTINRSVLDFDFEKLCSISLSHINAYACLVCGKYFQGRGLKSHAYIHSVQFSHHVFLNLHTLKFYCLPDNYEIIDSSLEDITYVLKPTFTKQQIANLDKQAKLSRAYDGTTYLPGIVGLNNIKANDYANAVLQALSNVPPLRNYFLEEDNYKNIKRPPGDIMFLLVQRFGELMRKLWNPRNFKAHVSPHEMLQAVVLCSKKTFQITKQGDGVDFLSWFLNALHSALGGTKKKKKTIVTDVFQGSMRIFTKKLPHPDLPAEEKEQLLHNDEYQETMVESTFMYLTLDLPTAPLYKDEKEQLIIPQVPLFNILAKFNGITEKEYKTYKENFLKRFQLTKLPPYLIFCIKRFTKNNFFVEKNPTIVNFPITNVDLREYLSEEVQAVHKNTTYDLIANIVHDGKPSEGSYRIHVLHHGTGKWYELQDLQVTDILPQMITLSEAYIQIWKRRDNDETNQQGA
Procedure, shortened: as §1

USP4 = target: T4, USP4 (UniProt Q13107)
T4 sequence (whole entry): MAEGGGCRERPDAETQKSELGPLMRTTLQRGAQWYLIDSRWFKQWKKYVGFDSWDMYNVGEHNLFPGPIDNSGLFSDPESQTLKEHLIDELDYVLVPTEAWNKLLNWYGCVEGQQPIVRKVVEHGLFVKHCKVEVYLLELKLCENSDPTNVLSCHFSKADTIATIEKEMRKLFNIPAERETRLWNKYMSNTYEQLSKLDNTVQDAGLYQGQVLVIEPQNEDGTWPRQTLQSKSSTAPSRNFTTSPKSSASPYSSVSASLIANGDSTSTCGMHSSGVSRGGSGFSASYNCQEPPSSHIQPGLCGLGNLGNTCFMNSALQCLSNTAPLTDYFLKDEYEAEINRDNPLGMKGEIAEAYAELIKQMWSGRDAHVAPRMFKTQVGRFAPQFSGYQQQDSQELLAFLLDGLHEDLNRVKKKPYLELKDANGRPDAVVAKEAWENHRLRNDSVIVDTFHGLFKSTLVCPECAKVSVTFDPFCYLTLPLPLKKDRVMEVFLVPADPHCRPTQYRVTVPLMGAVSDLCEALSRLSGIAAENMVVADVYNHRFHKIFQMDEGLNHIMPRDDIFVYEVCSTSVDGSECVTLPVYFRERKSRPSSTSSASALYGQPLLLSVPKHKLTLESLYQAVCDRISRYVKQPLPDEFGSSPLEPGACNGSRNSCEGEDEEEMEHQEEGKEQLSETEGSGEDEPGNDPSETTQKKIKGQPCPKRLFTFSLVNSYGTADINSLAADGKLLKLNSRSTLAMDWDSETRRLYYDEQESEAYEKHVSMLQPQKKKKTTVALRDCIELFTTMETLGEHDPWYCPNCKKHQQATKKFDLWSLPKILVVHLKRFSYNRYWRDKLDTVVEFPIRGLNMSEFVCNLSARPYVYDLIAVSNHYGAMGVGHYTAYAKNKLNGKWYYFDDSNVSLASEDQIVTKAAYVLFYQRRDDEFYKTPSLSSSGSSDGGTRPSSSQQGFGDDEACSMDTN
Procedure, shortened: as §1

Measured: log2 ratio of Biotin-Ahx-Ub-VS probe labelling

Sequence of USP34 (Q70CQ2 whole entry, the tested form may be a part): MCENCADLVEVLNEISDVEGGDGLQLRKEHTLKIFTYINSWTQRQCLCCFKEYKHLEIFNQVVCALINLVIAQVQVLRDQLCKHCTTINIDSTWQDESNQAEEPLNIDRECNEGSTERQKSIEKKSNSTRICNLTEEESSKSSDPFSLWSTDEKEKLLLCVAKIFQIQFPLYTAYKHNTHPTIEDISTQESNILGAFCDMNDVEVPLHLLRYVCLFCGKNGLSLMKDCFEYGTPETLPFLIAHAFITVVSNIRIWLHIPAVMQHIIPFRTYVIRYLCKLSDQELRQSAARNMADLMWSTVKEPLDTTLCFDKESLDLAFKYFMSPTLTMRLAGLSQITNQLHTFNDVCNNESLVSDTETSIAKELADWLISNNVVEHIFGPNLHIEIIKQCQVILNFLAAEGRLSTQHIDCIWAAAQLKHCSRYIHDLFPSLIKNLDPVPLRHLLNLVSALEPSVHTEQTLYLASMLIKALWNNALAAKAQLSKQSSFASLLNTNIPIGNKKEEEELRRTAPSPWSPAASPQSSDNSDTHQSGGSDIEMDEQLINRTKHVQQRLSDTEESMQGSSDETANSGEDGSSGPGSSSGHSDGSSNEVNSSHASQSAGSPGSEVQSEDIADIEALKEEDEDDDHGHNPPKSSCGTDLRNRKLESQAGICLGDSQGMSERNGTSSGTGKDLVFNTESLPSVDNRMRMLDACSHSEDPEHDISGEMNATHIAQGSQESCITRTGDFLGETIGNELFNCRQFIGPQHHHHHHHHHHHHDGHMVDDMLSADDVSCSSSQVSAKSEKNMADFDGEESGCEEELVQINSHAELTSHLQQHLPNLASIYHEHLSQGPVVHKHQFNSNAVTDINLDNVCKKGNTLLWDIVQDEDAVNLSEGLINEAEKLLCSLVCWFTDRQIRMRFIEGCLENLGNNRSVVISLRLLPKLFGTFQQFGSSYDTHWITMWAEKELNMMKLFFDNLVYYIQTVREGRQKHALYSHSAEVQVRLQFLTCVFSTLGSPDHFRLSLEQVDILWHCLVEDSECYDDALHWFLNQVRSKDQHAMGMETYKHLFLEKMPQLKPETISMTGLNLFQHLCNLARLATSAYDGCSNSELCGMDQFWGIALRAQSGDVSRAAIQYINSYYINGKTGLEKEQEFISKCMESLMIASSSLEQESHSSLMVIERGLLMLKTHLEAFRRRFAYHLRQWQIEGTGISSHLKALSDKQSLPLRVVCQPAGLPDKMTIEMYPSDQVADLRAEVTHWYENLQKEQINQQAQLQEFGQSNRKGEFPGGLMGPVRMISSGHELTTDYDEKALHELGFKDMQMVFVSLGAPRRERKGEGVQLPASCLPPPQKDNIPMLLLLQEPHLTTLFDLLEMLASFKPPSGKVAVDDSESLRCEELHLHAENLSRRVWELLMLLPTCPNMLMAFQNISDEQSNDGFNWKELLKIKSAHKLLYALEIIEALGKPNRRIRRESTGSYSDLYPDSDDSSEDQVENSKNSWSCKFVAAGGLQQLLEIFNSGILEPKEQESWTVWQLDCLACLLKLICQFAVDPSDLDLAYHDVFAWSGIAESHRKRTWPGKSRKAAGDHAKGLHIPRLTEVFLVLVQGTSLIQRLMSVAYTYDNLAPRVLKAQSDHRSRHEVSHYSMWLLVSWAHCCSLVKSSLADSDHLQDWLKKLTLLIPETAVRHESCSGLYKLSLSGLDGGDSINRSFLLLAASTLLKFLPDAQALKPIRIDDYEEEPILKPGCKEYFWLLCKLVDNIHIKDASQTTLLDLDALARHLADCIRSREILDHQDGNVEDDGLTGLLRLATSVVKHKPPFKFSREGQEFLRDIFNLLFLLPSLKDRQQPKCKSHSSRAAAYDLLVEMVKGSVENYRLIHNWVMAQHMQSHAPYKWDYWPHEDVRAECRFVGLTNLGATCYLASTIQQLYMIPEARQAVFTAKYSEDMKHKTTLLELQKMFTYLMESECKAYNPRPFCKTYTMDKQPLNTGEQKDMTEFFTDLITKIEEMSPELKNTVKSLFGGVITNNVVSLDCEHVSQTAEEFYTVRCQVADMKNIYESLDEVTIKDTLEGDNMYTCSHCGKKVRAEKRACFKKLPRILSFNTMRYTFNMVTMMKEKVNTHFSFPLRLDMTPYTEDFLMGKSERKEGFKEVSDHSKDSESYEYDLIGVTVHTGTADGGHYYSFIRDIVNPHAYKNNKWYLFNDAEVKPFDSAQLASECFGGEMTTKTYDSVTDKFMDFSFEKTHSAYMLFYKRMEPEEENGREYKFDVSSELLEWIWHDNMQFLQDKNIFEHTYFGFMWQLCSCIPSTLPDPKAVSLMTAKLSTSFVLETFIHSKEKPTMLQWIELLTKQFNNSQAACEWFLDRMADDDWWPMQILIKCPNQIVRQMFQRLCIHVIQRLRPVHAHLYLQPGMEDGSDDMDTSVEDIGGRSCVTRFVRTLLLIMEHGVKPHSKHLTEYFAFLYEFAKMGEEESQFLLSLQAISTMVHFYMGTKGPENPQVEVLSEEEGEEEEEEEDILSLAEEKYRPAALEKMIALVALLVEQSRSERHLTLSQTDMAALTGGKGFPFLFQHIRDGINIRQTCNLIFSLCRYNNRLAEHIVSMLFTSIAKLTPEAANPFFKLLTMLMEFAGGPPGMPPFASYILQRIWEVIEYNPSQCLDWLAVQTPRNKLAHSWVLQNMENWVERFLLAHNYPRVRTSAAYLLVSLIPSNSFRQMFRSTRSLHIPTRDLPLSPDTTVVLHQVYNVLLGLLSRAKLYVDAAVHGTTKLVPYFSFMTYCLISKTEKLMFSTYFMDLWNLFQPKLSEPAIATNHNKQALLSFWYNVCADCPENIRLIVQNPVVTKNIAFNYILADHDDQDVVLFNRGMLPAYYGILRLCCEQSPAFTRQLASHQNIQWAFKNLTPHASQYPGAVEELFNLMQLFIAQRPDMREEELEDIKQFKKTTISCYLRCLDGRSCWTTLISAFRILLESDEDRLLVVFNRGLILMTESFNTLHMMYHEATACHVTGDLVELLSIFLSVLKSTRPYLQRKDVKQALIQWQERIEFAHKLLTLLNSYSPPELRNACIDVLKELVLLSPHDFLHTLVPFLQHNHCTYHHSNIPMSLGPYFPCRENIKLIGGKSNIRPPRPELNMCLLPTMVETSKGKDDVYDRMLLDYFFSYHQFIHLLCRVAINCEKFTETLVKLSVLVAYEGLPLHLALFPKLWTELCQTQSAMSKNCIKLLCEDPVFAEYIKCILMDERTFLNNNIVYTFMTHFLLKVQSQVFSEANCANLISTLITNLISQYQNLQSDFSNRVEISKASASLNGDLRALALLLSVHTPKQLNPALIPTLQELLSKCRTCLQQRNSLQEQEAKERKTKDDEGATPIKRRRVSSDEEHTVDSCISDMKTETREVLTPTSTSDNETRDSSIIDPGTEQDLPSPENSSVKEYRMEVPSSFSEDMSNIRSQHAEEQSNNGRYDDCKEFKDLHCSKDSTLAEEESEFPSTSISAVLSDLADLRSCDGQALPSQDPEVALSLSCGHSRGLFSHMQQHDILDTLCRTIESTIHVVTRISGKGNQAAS

O=C(CCl)Nc1nc(-c2cccs2)cs1
inactive: USP34 -0.754 | USP36 -0.271 | USP38 -0.092 | USP39 0.197 | USP4 -0.0279
